Experimental data from PubChem BioAssay (NCI).
This is part of a sample that, as a whole, favours compounds with a hit. Of some 83,000 tested, about 20% had one in any assay.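 The test compound was applied at a single concentration to cells in 96-well plates for 48 hours, and percent growth was recorded.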 Calls of active or inactive are those of the source. Rule for the calls: active = growth percent below 10; inactive = the rest.

Legend:
Assay in all cases: NCI-60 one-dose screen, 48 h (100 = growth as untreated, 0 = no growth, -100 = all killed)
Settings in all cases: 10 µM
NCI-H23 lung = test system: NCI-H23 lung
NCI-H522 lung = test system: NCI-H522 lung
MDA-MB-231 breast = test system: MDA-MB-231 breast
M14 melanoma = test system: M14 melanoma
SK-MEL-5 melanoma = test system: SK-MEL-5 melanoma
UACC-62 melanoma = test system: UACC-62 melanoma
MOLT-4 leukemia = test system: MOLT-4 leukemia
SR leukemia = test system: SR leukemia
OVCAR-8 ovarian = test system: OVCAR-8 ovarian
OVCAR-5 ovarian = test system: OVCAR-5 ovarian
OVCAR-4 ovarian = test system: OVCAR-4 ovarian
SK-OV-3 ovarian = test system: SK-OV-3 ovarian
IGROV1 ovarian = test system: IGROV1 ovarian
HS 578T breast = test system: HS 578T breast
NCI/ADR-RES ovarian = test system: NCI/ADR-RES ovarian
T-47D breast = test system: T-47D breast
SW-620 colon = test system: SW-620 colon
MCF7 breast = test system: MCF7 breast
HCT-116 colon = test system: HCT-116 colon
KM12 colon = test system: KM12 colon

Measured: growth

CCC(C)[C@H]1C(=O)O[C@H](C(C)C)C(=O)N(C)[C@@H](C(C)C)C(=O)O[C@H](C(C)C)C(=O)N(C)[C@@H](C(C)C)C(=O)O[C@H](C(C)C)C(=O)N1C (some centres not stated)
active: NCI-H522 lung 7.23% | MDA-MB-231 breast 7.98% | SK-MEL-5 melanoma -33.5% | UACC-62 melanoma 9.22% | MOLT-4 leukemia -13% | SR leukemia 8.09% | SK-OV-3 ovarian -9.75% | NCI/ADR-RES ovarian 5.25% | T-47D breast 3.16%
inactive: NCI-H23 lung 10% | M14 melanoma 21.2% | OVCAR-8 ovarian 14.9% | OVCAR-5 ovarian 20.7% | OVCAR-4 ovarian 20.3% | IGROV1 ovarian 34.4% | HS 578T breast 30.4% | SW-620 colon 17.4% | MCF7 breast 12.5% | HCT-116 colon 12.2% | KM12 colon 16.4%

CC(C)=CCc1c2c(c(O)c3c1O[C@]14C(=C[C@@H]5C[C@H]1C(C)(C)O[C@@]4(C/C=C(/C)C(=O)O)C5=O)C3=O)C=CC(C)(C)O2
active: NCI-H23 lung -45.4% | NCI-H522 lung -70.9% | MDA-MB-231 breast -56.1% | M14 melanoma -50.1% | SK-MEL-5 melanoma -98.9% | UACC-62 melanoma -69.4% | MOLT-4 leukemia -15.6% | SR leukemia -3.62% | OVCAR-8 ovarian -59.4% | OVCAR-5 ovarian -80.5% | OVCAR-4 ovarian -63.6% | SK-OV-3 ovarian -38.9% | IGROV1 ovarian -55.2% | HS 578T breast -11.1% | NCI/ADR-RES ovarian 4.39% | T-47D breast -40.7% | SW-620 colon -75.1% | MCF7 breast -61% | HCT-116 colon -71.5% | KM12 colon -73.4%

COc1cc2c(O[C@@H]3OC[C@H](OC(C)=O)[C@H](OC(C)=O)[C@H]3O)c3c(c(-c4ccc5c(c4)OCO5)c2cc1OC)C(=O)OC3
active: NCI-H522 lung 4.7% | M14 melanoma -17.9% | SR leukemia 2.16% | T-47D breast -2.78% | HCT-116 colon 9.2%
inactive: NCI-H23 lung 46.3% | MDA-MB-231 breast 13.7% | MOLT-4 leukemia 13.7% | OVCAR-8 ovarian 24.3% | OVCAR-5 ovarian 73% | OVCAR-4 ovarian 51.4% | SK-OV-3 ovarian 23.8% | IGROV1 ovarian 47.9% | HS 578T breast 60.3% | NCI/ADR-RES ovarian 37.7% | SW-620 colon 14.1% | MCF7 breast 36.9% | KM12 colon 27.8%

CC(C)(O)/C=C/C(=O)[C@](C)(O)[C@H]1[C@H](O)C[C@@]2(C)[C@H]3CC=C4[C@@H](C[C@H](O)C(=O)C4(C)C)[C@]3(C)C(=O)C[C@]12C
inactive: NCI-H23 lung 27.7% | MDA-MB-231 breast 10.4% | M14 melanoma 17.1% | MOLT-4 leukemia 24.8% | OVCAR-8 ovarian 23% | OVCAR-5 ovarian 35.1% | OVCAR-4 ovarian 18.3% | NCI/ADR-RES ovarian 24.7% | T-47D breast 27.2% | SW-620 colon 22.9% | MCF7 breast 13% | HCT-116 colon 13.9% | KM12 colon 42.2%
active: NCI-H522 lung -42.5% | SK-MEL-5 melanoma 1.6% | UACC-62 melanoma -2.65% | SR leukemia 8.56% | SK-OV-3 ovarian -8.31% | IGROV1 ovarian -24.4% | HS 578T breast 3.77%

CN1C(=O)[C@]23SSC1(C)C(=O)N2[C@H]1Nc2ccccc2C1([C@@]12c4ccccc4N[C@@H]1N1C(=O)C4(C)SS[C@]1(C(=O)N4C)[C@H]2O)[C@@H]3O (some centres not stated)
active: NCI-H23 lung -66.4% | NCI-H522 lung -84.4% | MDA-MB-231 breast -52.1% | M14 melanoma -90% | SK-MEL-5 melanoma -99% | UACC-62 melanoma -79.2% | MOLT-4 leukemia -20.6% | SR leukemia 0.169% | OVCAR-8 ovarian -76.1% | OVCAR-5 ovarian -66.2% | OVCAR-4 ovarian -98.7% | SK-OV-3 ovarian -98.8% | IGROV1 ovarian -71.7% | HS 578T breast -49.4% | NCI/ADR-RES ovarian -19.4% | T-47D breast -81.3% | SW-620 colon -88.2% | MCF7 breast -77.4% | HCT-116 colon -99.5% | KM12 colon -94.4%

CC1=C2C(=C[C@@](C)(COC(=O)c3ccc(S(=O)(=O)F)cc3)[C@@H]2O)C(=O)[C@](C)(O)C12CC2
inactive: MOLT-4 leukemia 10.2%
active: NCI-H23 lung -32.2% | NCI-H522 lung -64.5% | MDA-MB-231 breast -16.3% | M14 melanoma -85% | SK-MEL-5 melanoma -82.5% | UACC-62 melanoma -77.1% | SR leukemia -0.78% | OVCAR-8 ovarian -31.1% | OVCAR-5 ovarian -12.4% | OVCAR-4 ovarian -33.5% | SK-OV-3 ovarian -24.7% | IGROV1 ovarian -13.9% | HS 578T breast -16% | NCI/ADR-RES ovarian -3.75% | T-47D breast 0.908% | SW-620 colon -20.5% | MCF7 breast 1.68% | HCT-116 colon -4.41% | KM12 colon 7.74%

COc1cc(OC)c(S(=O)(=O)N(CCCl)CCCl)cc1C(=O)/C=C/c1ccc(Cl)cc1
inactive: NCI-H522 lung 83.5% | MDA-MB-231 breast 67.1% | M14 melanoma 68.4% | SK-MEL-5 melanoma 87.1% | UACC-62 melanoma 51.1% | MOLT-4 leukemia 58.8% | SR leukemia 10.1% | OVCAR-8 ovarian 59.8% | OVCAR-5 ovarian 107% | OVCAR-4 ovarian 83.4% | SK-OV-3 ovarian 79% | IGROV1 ovarian 76.3% | HS 578T breast 78.6% | NCI/ADR-RES ovarian 52.3% | T-47D breast 74.4% | SW-620 colon 48.7% | MCF7 breast 15.8% | HCT-116 colon 49.2% | KM12 colon 23.4%
